Here are results for 84 compounds from ChEMBL document CHEMBL3988442, “University of Dundee, Small-Polar-MMV Screening Library” (2021).

Out of some 48,000 compounds screened, about 13,000 (27%) showed an effect of 50% or more. The list shows a part of the results.

For the assay, the system named is Wolbachia pipientis. Description: Anti-Wolbachia Cell-Based Screen. The format is functional. Set-up: scale not given: in the data most compounds retested in dose-response had high values. The settings on record: 5 µM.
On to `Cc1ccc2cc(CN(C)Cc3ccncn3)c(=O)[nH]c2c1`, for which the “Percent Effect” value is recorded as -11.97%.
For `CN(CCCc1n[nH]c(N)c1C#N)C(=O)Nc1cc(Cl)cc(Cl)c1` the value was 9.984%; for `CN1CCN(Cc2cccc(NCc3ncc[nH]3)c2)CC1`, -6.689%.
Take `CS(=O)(=O)N1CCC(Oc2ccc(C(=O)N3CCSCC3)cc2Cl)CC1`: the “Percent Effect” value is listed as 7.501%.
Turning to `COc1ccc(CN(C)C(=O)NCc2c(C)cc(C)[nH]c2=O)cc1`, the “Percent Effect” value was found to be -0.4347%.
For the compound `Cc1nc(C)n(C2CCCN(C(=O)c3cccnc3NC(C)C)C2)n1` (centres undefined), the “Percent Effect” value is on record as -8.043%.
To `Cc1cc(N(C)Cc2ncc[nH]2)nc(-c2cccnc2)n1` belongs -8.057%.
In the case of `CC(Cc1ccco1)NC(=O)Nc1cnn(CC(N)=O)c1` (centres undefined), the “Percent Effect” value is listed as 6.71%.
To `O=C(Cc1csc(-c2ccco2)n1)N1CCN(c2cnccn2)CC1` belongs 16.12%.
For `Cc1nccn1-c1ccc(C(C)NCCC(C)C)cc1` (centres undefined) the value was -1.351%; for `CCCS(=O)(=O)c1ncc(CN2CCC(CO)CC2)n1CC1CCCO1` (centres undefined), 10.89%.
Take `Cc1ccc(C(=O)N2CCC3(CC2)COC(COc2ccccn2)C3)o1.O=C(O)C(F)(F)F` (centres undefined): the “Percent Effect” value is 2.842%.
For `Cc1cnc(C(=O)N2C[C@H]3CC[C@@H]2CN(S(=O)(=O)N(C)C)C3)cn1` the value was -4.38%; for `Cc1cccc(NC(=O)CCC(=O)NCC(=O)c2ccccc2F)c1`, -5.456%; for `CN1CC(=O)N(c2ccsc2)CC12CCN(C(=O)c1ccccc1)C2.O=C(O)C(F)(F)F` (centres undefined), 8.898%.
As to `Cc1cc(CN2CCN(c3ccnc(-c4ccccc4)n3)CC2)no1`, the “Percent Effect” value turned out to be 122.7%.
As to `CNC(=O)[C@@H](c1ccccc1)N1CCC[C@H]1C(=O)NC1CCCCC1.Cl`, the “Percent Effect” value is listed as 13.78%.
To `CC(O)c1cccc(N2CCC3(CCC(=O)N(C4CCCC4)C3)CC2)n1` (centres undefined) belongs 47.1%; to `CC(=O)c1cc(CN2CCCC2c2nc3ccc(C)cc3[nH]2)cs1` (centres undefined), -31.75%; to `O=C(O)C(F)(F)F.O=C([C@H]1C[C@@H]2[C@@H](C1)OCCN2CC1CC1)N1CCCC1`, -8.225%.
To `CN(C(=O)c1cccc(Cl)c1)C1CCN(c2ccccn2)CC1` belongs 127.4%; to `Cn1ccnc1C1(O)CCCN(Cc2ccncc2)CC1` (centres undefined), 94.34%; to `Cc1n[nH]c(CN2CCN(Cc3ccccc3)[C@@H]3CS(=O)(=O)C[C@@H]32)n1`, -3.3%.
On to `Cc1cnc(N2CC[C@@H]3CN(Cc4ccncc4)CCO[C@@H]3C2)nc1.O=C(O)C(F)(F)F.O=C(O)C(F)(F)F`, for which the “Percent Effect” value is given as -11.53%.
For `COCc1ncn2c1CN(C(=O)Nc1ccccc1)CC2` the value was 105.1%.
For `COc1ccccc1S(=O)(=O)Nc1ccc2c(C(=O)O)c[nH]c2c1` the value was -5.607%; for `COc1ccccc1C(C)CC(=O)N1CCCS1(=O)=O` (centres undefined), -3.86%; for `CCc1nc(CN(C)CC2CCN(CC(C)O)CC2)no1` (centres undefined), -10.69%.
To `CN1CCC(Oc2ccc(-n3ccnc3-c3ccncc3)cc2)CC1` belongs 114.7%; to `Cc1cc(-c2cnc(N3CCCC(C)C3)nc2-c2cccnc2C)on1.Cl` (centres undefined), -3.482%; to `O=C(CCS(=O)(=O)c1ccccc1)NCCCn1cccn1`, 91.43%.
In the case of `O=C(NCC1CCCCC1)c1nnn(-c2ccc(Br)cc2)n1`, the “Percent Effect” value amounted to -0.9526%.
For `CN(Cc1cccc(C(N)=O)c1)CC1CCCN1c1cccnn1` (centres undefined) the value was 103.6%; for `Cc1ccc2nc(C)c(C)c(C(=O)NCCCn3cnnc3)c2c1`, -1.384%.
For the compound `CS(=O)(=O)Nc1cnn(Cc2cccc(Cl)c2)c1`, the “Percent Effect” value stood at 81.71%.
To `CCc1c(C(=O)N2CCN(C)[C@@H]3CS(=O)(=O)C[C@@H]32)[nH]c2ccccc12` belongs -4.01%; to `c1ccc(-c2ncc(CN3CCCCC3CCn3cccn3)cn2)nc1` (centres undefined), -35.25%; to `CCN1CCC2(CC1)CC(NC(=O)c1ccnnc1)c1ccccc12.O=C(O)C(F)(F)F` (centres undefined), -6.669%.
To `CN(C)C(=O)NCc1nnc2n1CCN(Cc1cccs1)C2` belongs -18.34%.
To `CN1CCN(C(=O)CCc2cc(Br)cs2)CC1` belongs -6.424%; to `COc1ccc(CNCc2ccc(N3CCCCC3)nc2)cc1OC`, 5.038%; to `O=C(C1=CCCC1)N1C[C@H](OCc2cccnc2)[C@H]2OCCC[C@H]21`, -3.807%.
Regarding `O=C(NCC(O)COc1ccc(F)cc1)C1(c2ccc(F)cc2)CC1` (centres undefined), the “Percent Effect” value was 2.033%.
With `CCN1CC(C(=O)N2CCN(c3nsc4ccccc34)CC2)CCC1=O` (centres undefined), the “Percent Effect” value is given as 116.3%.
To `CSCCCN1CCC(c2nnc(Cn3ccnc3)n2C2CC2)CC1` belongs 14.62%.
`CS(=O)(=O)CCCN1CCSCC1c1ccc(Cl)cc1` (centres undefined): the “Percent Effect” value came to -3.255%.
Regarding `CC(C)N(C)Cc1nnc2n1CCCN(c1cnccn1)C2`, the “Percent Effect” value worked out at 115.4%.
For `Cc1cnn(CC2CN(Cc3cccc(C(=O)N(C)C)c3)CCO2)c1` (centres undefined) the value was 5.735%; for `Cc1cc(CN(C)C(=O)c2ccc(F)cc2F)no1`, 11.87%.
To `Cn1ccc(C(=O)N2CCOC3(COCCN(CC4CC4)C3)C2)n1.O=C(O)C(F)(F)F` (centres undefined) belongs 108.5%; to `CCOc1ccc(NC(=O)N2CCOC(C(N)=O)C2)cc1Cl` (centres undefined), 142.8%; to `COCC(=O)N1CCc2ccc(=O)n(Cc3csc(C)n3)c2CC1.O=C(O)C(F)(F)F`, -6.118%.
`COCCCn1ccc(NC(=O)NCCn2ccnc2)n1`: the “Percent Effect” value is on record as -3.976%.
In the case of `CC(=O)Nc1nc(C(=O)NCCOc2ccc(C)cc2)cs1`, the “Percent Effect” value was -6.104%.
With `COc1cccc(CN2CCC3(CC2)CCN(c2ncccn2)C3)c1.O=C(O)C(F)(F)F.O=C(O)C(F)(F)F`, the “Percent Effect” value is recorded as 13.94%.
To `O=S1(=O)COCCN1Cc1ccc(F)c(F)c1` belongs 115.2%; to `COc1ccc(CN2CCC3(CC2)NC(=O)CC3c2ccncc2)cc1.O=C(O)C(F)(F)F.O=C(O)C(F)(F)F` (centres undefined), 4.952%.
For the compound `COCCN(C)C[C@@H]1CN(c2cc(C)nc3ccccc23)C[C@@H]1CO`, the “Percent Effect” value was determined as 85.76%.
`N#Cc1cn(C2CC2)c(=O)n(Cc2noc(-c3cccs3)n2)c1=O`: the “Percent Effect” value is 11.53%.
For `O=C(NCCc1nnc2n1CCC2)NCC1(c2ccccc2F)CC1` the value was 109%; for `CCOCC(=O)Nc1cc(C)cnc1OC`, -15.44%.
To `CC(C)CN1C(=O)CO[C@@H]2CN(C(=O)CC(F)(F)F)C[C@H]21` belongs -4.787%.
To `NC(=O)c1cncc(-n2ccc(-c3cnccn3)n2)c1` belongs -26.19%; to `O=C(CN1CCOCS1(=O)=O)NCc1ccccc1`, -2.644%; to `COCC1CN(Cc2ccsc2)Cc2nn(C)cc21.O=C(O)C(F)(F)F` (centres undefined), 2.999%.
For `CSCCNC(=O)c1ccc(OC2CCN(CC(C)(C)C)CC2)c(Cl)c1`, the “Percent Effect” value is on record as -14.62%.
For `CCCN1C[C@H]2CC[C@@H]1CN(Cc1cccc(O)c1)C2` the value was 9.983%; for `Cn1ccnc1CN1CCC2(CC(=O)N(c3ccc4c(c3)OCO4)C2)C1.O=C(O)C(F)(F)F` (centres undefined), -22.94%; for `CC(C)NC(=O)C1CCc2nnc(CNC(=O)C3CC3)n21` (centres undefined), 113.3%.
Regarding `CN1CCC(NC(=O)c2cc(C3CCCCC3)nc3ccccc23)CC1`, the “Percent Effect” value was 113.5%.
For `c1ccc(-c2nc(CCNc3nnc(C4CCC4)o3)no2)cc1` the value was -25.81%; for `CC(NCc1ccc(F)cc1)c1ccc(S(C)(=O)=O)cc1` (centres undefined), 8.945%; for `CNC(=O)C1CCCCN1C(=O)c1csc(-c2ccccc2)n1` (centres undefined), -0.9781%.
`CN(C)C(=O)N1CCC(C(=O)N2CCOC(CC3CCCCC3)C2)CC1` (centres undefined): the “Percent Effect” value is listed as 1.077%.
On to `Cc1cnn(C2CCN(Cc3ccccc3)C2)c1N` (centres undefined), for which the “Percent Effect” value is -3.11%.
For `Cc1cnn(CC2CCCN2Cc2nnc(C3CC3)o2)c1` (centres undefined) the value was 113.6%; for `Cn1cc(CN2CCCC3(CCN(Cc4ccncc4)C3=O)C2)cn1` (centres undefined), 102%.
For `Cc1c(CNC(=O)NCc2cccc(-n3cncn3)c2)cnn1C` the value was -0.3036%; for `CCc1ccc(CN2CCc3c(nnn3C)C2COC)cc1.O=C(O)C(F)(F)F` (centres undefined), -3.58%; for `OC1CCN(c2ccccc2NCc2nc(-c3cccs3)no2)CC1`, 8.395%.
For `CCOC(=O)[C@]12CCCN(Cc3ccco3)C[C@H]1CN(CCN(C)C)C2.O=C(O)C(F)(F)F.O=C(O)C(F)(F)F.O=C(O)C(F)(F)F` the value was 13.18%; for `CCOCc1ccccc1NC(=O)NC1CCN(CC(F)(F)F)C1` (centres undefined), 4.433%; for `CCN(CC)c1nc(O)cc(C(C)n2ncc3ccccc3c2=O)n1` (centres undefined), 150.9%.
On to `Cc1ncccc1C(=O)NC1CC(=O)N(CC(F)(F)F)C1` (centres undefined), for which the “Percent Effect” value stood at -0.2034%.
